Eight compounds from PubChem BioAssay can be followed below.

Each structure is given as a SMILES string. Active and inactive are the calls of the source.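 The calls were made as follows, unless noted: active = inhibition at or above 50% at 10 µM; inactive = inhibition below 50%.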

A short description of assay [1]: inhibitors of TNFa-induced NFkB p65 translocation, primary screen, imaging, HUVEC, MLSMR starter and 10KST1 sets (AID 438;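 active = inhibition above 20% together with a positive visual image hit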;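 also: compound added about 3h40 before a 20 min TNFalpha stimulation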;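 as to inhibition: signal is the nuclear over cytoplasmic p65 intensity ratio per well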). As to conditions: HUVEC TNFa-induced p65 nuclear translocation; cell count: measured here: nuclei count (cytotoxicity indicator), at 2.08 µM; inhibition: at 2 µM, stronger effect = higher value, 0% TNFa-plus-vehicle, 100% no-TNFa wells.
Assay [2] can be described thus: inhibitors of mutant huntingtin aggregation, primary screen, imaging, exon1htt(103Q)mCFP cells, high-content imaging (AID 483;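 active = visual image review flags a hit and inhibition of aggregation exceeds 20%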;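 also: compound exposure lasted 3 days before fixation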;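 as to nuclei count: percent of the per-plate median nuclei count of sample wells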). As to conditions: exon1htt(103Q)mCFP cell line, aggregate imaging, at 2 µM; inhibition of aggregation: stronger effect = higher value; nuclei count: measured here: cell count, toxicity.
Assay [3] is described as follows: inhibitors of E-selectin induction by TNFa, primary screen, imaging, HUVEC, immunofluorescence, MLSMR starter and 10KST1 sets (AID 487;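 active = visually confirmed hit in the image check and inhibition above 20%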;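 as to inhibition: signal is fraction of cell area covered by stained E-selectin grains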;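 as to nuclei count: 100% = median nuclei count of all wells on the same plate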). As to conditions: HUVEC TNFalpha-induced E-selectin immunofluorescence imaging, at 2 µM; inhibition: stronger effect = higher value; nuclei count: measured here: cell number, toxicity.
Assay [4] deals with Voltage-gated potassium channel subunit beta-2 (Rattus norvegicus) (UniProt P62483). The experiment in a line: KvBeta enzyme negative modulators, primary screen, biochemical, NADPH fluorescence (AID 622;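 active = fluorescence slope higher than the sample average by over 3 SD, cut at about -0.22 in these data, passing the limit was not always enough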;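 also: slope of raw intensity against log time taken from 70 to 1610 s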). As to conditions: recombinant KvBeta, 4-cyanobenzaldehyde reduction, at 10 µM, stronger effect = higher value.
Assay [5] has the same target. The experiment in a line: KvBeta positive modulators, primary screen, biochemical, NADPH fluorescence (AID 623;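 active = NADPH fluorescence slope more negative than the mean of all samples by about 3 SD, 99.7% confidence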;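 also: fluorescence intensity change per second fitted from 20 to 320 s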). The settings on record: Recombinant KvBeta, NADPH fluorescence decrease slope, 10 min; at 10 µM; stronger effect = lower value.
In assay [6] the target is Alpha-2C adrenergic receptor (Homo sapiens) (UniProt P18825). The experiment in a line: modulators of alpha2C/GIRK thallium flux, primary screen, cell-based, HEK293 alpha2C/GIRK1/2 (AID 624;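 active = fluorescence slope after compound addition differing from the mean of all screened samples at 99.7% confidence, in either direction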;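 also: slope of fluorescence ratio to pre-addition baseline per second over 15 to 24 s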). The settings on record: thallium flux BTC fluorescence, at 10 µM, actives lie on both sides.
Assay [7] in a line: inhibitors of Sendai virus-induced IRF3 signaling, primary screen, TLR/RLR signaling modifier project, cell-based, Sendai virus stimulus, luciferase, 10K MLSCN set (AID 602276).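 Also: firefly luciferase from ISG56 promoter only with Renilla not read in this screen; 0% = Sendai virus plus DMSO and 100% = medium plus DMSO without virus.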 The settings on record: HEK293 RL24 IRF3 luciferase reporter, at 10 µM, stronger effect = higher value.
A short description of assay [8]: inhibitors of poly I:C-induced TLR3 signaling, primary screen, cell-based, poly I:C stimulus, luciferase, 10K MLSCN set (AID 602277;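 active = inhibition of the reporter signal at or above 50%; inactive = inhibition below 50%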). As to conditions: HEK293-TLR3 RL24 IRF3 luciferase reporter, at 10 µM, stronger effect = higher value. On the technique in general: In a reporter assay the amount or activity of a reporter protein is the signal.

Sequence of Alpha-2C adrenergic receptor (Homo sapiens) (P18825 whole entry, looked up): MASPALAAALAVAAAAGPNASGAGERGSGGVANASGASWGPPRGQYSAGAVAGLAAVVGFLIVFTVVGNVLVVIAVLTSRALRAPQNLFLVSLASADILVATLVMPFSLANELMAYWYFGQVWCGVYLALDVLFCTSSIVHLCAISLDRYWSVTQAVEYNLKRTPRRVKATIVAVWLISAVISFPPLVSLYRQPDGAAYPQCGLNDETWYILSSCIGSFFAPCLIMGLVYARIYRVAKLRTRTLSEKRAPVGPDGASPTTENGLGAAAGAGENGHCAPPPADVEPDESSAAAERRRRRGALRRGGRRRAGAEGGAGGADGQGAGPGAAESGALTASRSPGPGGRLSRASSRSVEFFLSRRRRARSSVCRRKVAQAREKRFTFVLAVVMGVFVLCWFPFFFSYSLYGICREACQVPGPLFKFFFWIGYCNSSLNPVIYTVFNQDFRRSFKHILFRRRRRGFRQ
Sequence of Voltage-gated potassium channel subunit beta-2 (Rattus norvegicus) (P62483 whole entry, looked up): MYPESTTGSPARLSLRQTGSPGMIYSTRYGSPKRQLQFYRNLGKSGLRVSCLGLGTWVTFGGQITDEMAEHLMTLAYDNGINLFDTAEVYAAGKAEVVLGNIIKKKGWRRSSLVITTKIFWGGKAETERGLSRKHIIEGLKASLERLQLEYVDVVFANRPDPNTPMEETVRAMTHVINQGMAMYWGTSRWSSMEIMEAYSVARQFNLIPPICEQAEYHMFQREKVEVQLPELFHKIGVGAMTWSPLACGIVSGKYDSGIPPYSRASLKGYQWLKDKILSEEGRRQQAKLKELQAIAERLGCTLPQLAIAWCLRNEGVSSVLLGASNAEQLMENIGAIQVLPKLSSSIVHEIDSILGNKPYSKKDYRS

For the compound `Cc1nc(-c2cccc(N)c2)cs1`, the cell count in assay [1] came to 726. In addition, the inhibition (as a rule, the change of the read-out against control, counted positive when it falls) in assay [1] was -11% (inactive); in assay [3] it was -35.4% (inactive); in assay [7], -3.62% (inactive); in assay [8] it was -15.1% (inactive). Moreover, the inhibition of aggregation in assay [2] was -14.5% (inactive). The nuclei count in assay [2] came out at 77.8%; in assay [3] it was 132%. The fluorescence slope in assay [4] is -0.514 (inactive). Further, the NADPH fluorescence slope in assay [5] was -1e-05 (inactive). Besides, the slope in assay [6] was 0.00706 (inactive).
As for `O=C(Nc1ncc(Cc2ccccc2)s1)C1CCCO1` (stereo not drawn), the cell count in assay [1] is 455. The inhibition was -3.3% (inactive) in assay [1], -1.5% (inactive) in assay [3], -58.5% (inactive) in assay [7] and -150% (inactive) in assay [8]. The inhibition of aggregation in assay [2] was 11% (inactive). The figures for the nuclei count in assay [2] and in assay [3] were 109% and 96.3%, respectively. In assay [4], the fluorescence slope was -0.563 (inactive). Moreover, the NADPH fluorescence slope in assay [5] is -1.3e-05 (inactive). Further, the slope in assay [6] is 0.00728 (inactive).
`C=CC(O)(C#CCN(CC)CC)c1ccccc1` (stereo not drawn): the cell count in assay [1] came to 740. The inhibition was -36% (inactive) in assay [1], -53.6% (inactive) in assay [3], 4.67% (inactive) in assay [7] and 11.4% (inactive) in assay [8]. In assay [2], the inhibition of aggregation is -18.5% (inactive). The nuclei count in assay [2] was found to be 107%; in assay [3] it was 110%. Besides, the fluorescence slope in assay [4] is -0.596 (inactive). For the same compound, the NADPH fluorescence slope in assay [5] was -5e-05 (inactive). Also, the slope in assay [6] is 0.0061 (inactive).
As for `O=C(OCn1nnc2ccccc2c1=O)C1CCN(S(=O)(=O)c2cccs2)CC1`, the cell count in assay [1] came out at 479. Further, the inhibition was 8.9% (inactive) in assay [1], 13.8% (inactive) in assay [3], -1.19% (inactive) in assay [7] and 2% (inactive) in assay [8]. In addition, in assay [2], the inhibition of aggregation is -8.9% (inactive). For the same compound, the figures for the nuclei count in assay [2] and in assay [3] were 103% and 105%, respectively. Besides, the fluorescence slope in assay [4] was -0.356 (inactive). For the same compound, the NADPH fluorescence slope in assay [5] was 9.4e-06 (inactive). Moreover, the slope in assay [6] was 0.00571 (inactive).
`COc1cccc(C2=Nn3c(nnc3-c3ccccc3O)SC2)c1`: in assay [1], the cell count came to 436. For the same compound, the inhibition was 3.4% (inactive) in assay [1], 25.3% (inactive) in assay [3], 6.36% (inactive) in assay [7] and 19.2% (inactive) in assay [8]. For the same compound, in assay [2], the inhibition of aggregation was 2.3% (inactive). The nuclei count is 99.4% in assay [2] and 86.4% in assay [3]. Besides, in assay [4], the fluorescence slope was -0.312 (inactive). Besides, the NADPH fluorescence slope in assay [5] was 2.8e-05 (inactive). For the same compound, in assay [6], the slope is 0.00345 (inactive).
On to `Cc1nc(N)c(C#N)c(-c2cccnc2)c1C`, for which the cell count in assay [1] is 494. For the same compound, the inhibition in assay [1] was -14.5% (inactive); in assay [3] it was -16.2% (inactive); in assay [7], 4.72% (inactive); in assay [8], -5.6% (inactive). In addition, the inhibition of aggregation in assay [2] is 30.9% (inactive). Further, the nuclei count in assay [2] turned out to be 85%; in assay [3] it was 88.9%. The fluorescence slope in assay [4] is -0.411 (inactive). Also, the NADPH fluorescence slope in assay [5] is 1.8e-05 (inactive). Moreover, in assay [6], the slope is 0.00561 (inactive).
As to `CCOc1ccc(NC(=O)CSc2nccn2C)cc1`, the cell count in assay [1] came to 309. Besides, the inhibition in assay [1] was 15.3% (inactive); in assay [3], -28.1% (inactive); in assay [7], -18.3% (inactive); in assay [8], -80.7% (inactive). For the same compound, the inhibition of aggregation in assay [2] is 3.1% (inactive). Further, the nuclei count in assay [2] is 106%; in assay [3] it was 114%. In assay [4], the fluorescence slope was -0.28 (inactive). Also, the NADPH fluorescence slope in assay [5] was 1e-05 (inactive). For the same compound, in assay [6], the slope is 0.00367 (inactive).
Regarding `CC(C)C[C@H](NC(=O)Nc1cccc(C(F)(F)F)c1)C(=O)O`, in assay [1], the cell count worked out at 393. Also, the inhibition was -9.8% (inactive) in assay [1], -25.5% (inactive) in assay [3], -1.3% (inactive) in assay [7] and 6.75% (inactive) in assay [8]. Moreover, in assay [2], the inhibition of aggregation is 9.1% (inactive). For the same compound, the nuclei count in assay [2] was found to be 70.6%; in assay [3], 97.8%. Besides, the fluorescence slope in assay [4] is -0.493 (inactive). The NADPH fluorescence slope in assay [5] is 4.1e-05 (inactive). Moreover, the slope in assay [6] was 0.00499 (inactive).
